# L3MBTL1 inh: L3MBTL1 (human) inhibition | Q9Y468 | AlphaScreen L3MBTL1–H3K9me1 peptide binding | Potency, µM (titrated, usually from 57.1 µM), for the others: at the top dose activity, negative = inhibition, hits mostly inhibitors | 230,000 compounds, 0.66% hits | AID 485360; further: on the % scale 0 is the no-effect control and ±100 the full control effect; nearly all actives have a fitted effect of over 60% in size
#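 AlphaScreen assay: L3MBTL1 (50 nM final) was preincubated 30 min at room temperature with biotinylated H3(1-15)K9me1 peptide (75 nM final), then 30 min with library compounds; streptavidin donor and nickel chelate acceptor beads (10 ug/mL final) added, 30 min dark.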
# BAZ2B block: blocks human BAZ2B; 360,000 compounds, 4.4% hits; AlphaScreen BAZ2B-H3K14Ac peptide displacement; AID 504333; Q9UIF8; Potency, µM (doses to about 114 µM), for inactives: top-dose activity change, negative = inhibition, hits mostly inhibitors; further: on the % scale 0 is the no-effect control and ±100 the full control effect; nearly all actives have a fitted effect of over 60% in size
#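 BAZ2B (50 nM) with biotin-H3(5-23)K14Ac peptide (50 nM) in PBS pH 7.4, 0.01% Tween-20, preformed 30 min, then compound 30 min at room temperature; top concentration 110uM. AlphaScreen streptavidin donor/nickel chelate acceptor beads (10 ug/mL final), 20 min dark, signal read.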
# Sfp inh: inhibitors of Bacillus subtilis Sfp phosphopantetheinyl transferase; AID 1490; Potency, µM, inactives show largest response in the series, negative = inhibition, hits mostly inhibitors; 310,000 compounds, 3.5% hits; Biochemical Sfp PPTase activity, qHTS;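 further: the enzyme is Sfp with the accession as filed and its product quenches rhodamine fluorescence; 0% = enzyme reaction without inhibitor and -100% = no enzyme wells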
#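 After 15 min at room temperature with compound, 15 nM Sfp received 5 uM rhodamine-CoA plus 12.5 uM BHQ-2-ybbR (50 mM Hepes pH 7.6, 10 mM MgCl2). Rate came from the fluorescence difference over 30 min, ex 525/em 598 nm.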
# HP1b chromo inh: inhibitors of HP1-beta chromodomain binding to methylated histone tails | P83916 | AlphaScreen HP1-beta / biotin-H3K9me3 peptide binding | Potency, µM (titrated, usually from 114 µM), inactives show at the highest dose activity change, negative = inhibition, hits mostly inhibitors | 390,000 compounds, 0.56% hits | AID 540317; further: nearly all actives have a fitted effect of over 70% in size
#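 AlphaScreen: HP1-beta (50 nM) preformed 30 min with biotin-H3(1-18)K9me3 peptide (50 nM) in PBS pH 7.4, 0.01% Tween-20. Compound added for 30 min at RT, then streptavidin donor/nickel chelate acceptor beads (10 ug/mL) for 30 min.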
# JMJD2A Tudor inh: inhibitors of human JMJD2A Tudor domain | AlphaScreen JMJD2A-Tudor / H3K4me3 peptide binding | Potency, µM (highest dose often 114 µM), without a hit: at the highest dose activity change, negative = inhibition, actives largely listed as inhibitors | 390,000 compounds, 4.4% hits | O75164; further: on the % scale 0 is the no-effect control and ±100 the full control effect; nearly all actives have a fitted effect of over 50% in size
# Target sequence (O75164 whole entry, looked up, the tested form may be a part): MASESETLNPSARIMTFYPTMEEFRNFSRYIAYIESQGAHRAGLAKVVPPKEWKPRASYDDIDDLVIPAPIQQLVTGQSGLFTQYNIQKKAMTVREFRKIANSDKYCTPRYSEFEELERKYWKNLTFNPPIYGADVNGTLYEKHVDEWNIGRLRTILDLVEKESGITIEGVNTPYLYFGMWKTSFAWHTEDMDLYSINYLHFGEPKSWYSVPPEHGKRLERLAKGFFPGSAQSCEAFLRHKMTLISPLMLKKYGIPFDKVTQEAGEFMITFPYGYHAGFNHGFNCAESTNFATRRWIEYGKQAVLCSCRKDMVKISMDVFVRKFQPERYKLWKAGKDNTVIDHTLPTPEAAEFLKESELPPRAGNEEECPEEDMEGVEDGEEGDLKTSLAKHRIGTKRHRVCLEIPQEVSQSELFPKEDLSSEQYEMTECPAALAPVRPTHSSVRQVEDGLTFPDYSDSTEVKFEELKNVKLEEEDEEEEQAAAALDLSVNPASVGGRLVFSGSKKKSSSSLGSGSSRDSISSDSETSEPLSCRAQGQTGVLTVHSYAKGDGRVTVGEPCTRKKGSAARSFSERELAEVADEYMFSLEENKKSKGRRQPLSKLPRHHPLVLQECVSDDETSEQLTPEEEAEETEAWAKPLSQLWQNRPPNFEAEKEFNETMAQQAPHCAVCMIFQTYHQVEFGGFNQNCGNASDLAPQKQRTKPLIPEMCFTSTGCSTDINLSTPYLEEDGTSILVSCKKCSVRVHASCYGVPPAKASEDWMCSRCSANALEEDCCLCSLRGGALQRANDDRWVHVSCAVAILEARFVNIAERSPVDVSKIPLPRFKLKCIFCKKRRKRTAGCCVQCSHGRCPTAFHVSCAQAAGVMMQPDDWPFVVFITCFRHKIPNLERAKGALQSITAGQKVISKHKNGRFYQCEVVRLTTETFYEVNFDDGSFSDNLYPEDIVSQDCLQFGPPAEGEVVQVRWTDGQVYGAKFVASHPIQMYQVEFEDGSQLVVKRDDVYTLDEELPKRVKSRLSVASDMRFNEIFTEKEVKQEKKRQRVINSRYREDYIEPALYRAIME
# G9a inh: inhibitors of human histone lysine methyltransferase G9a. Potency, µM (series often up to 102 µM), without a hit: at the highest dose activity, negative = inhibition, most hits filed as inhibitors. 350,000 compounds, 8.8% hits. G9a H3K9 monomethylation, AlphaScreen, 2 h. AID 504332; further: on the % scale 0 is the no-effect control and ±100 the full control effect; nearly all actives have a fitted effect of over 75% in size
#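 Quantitative HTS format: methyltransferase activity on a biotin-tagged H3K9 peptide is measured by AlphaScreen, using a rabbit anti-monomethyl-H3K9 antibody with streptavidin donor and anti-IgG acceptor beads. Final levels are 20 nM enzyme, 500 nM peptide, 20 uM SAM; 2 h RT.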
# * hit, by the source's call; ? = inconclusive; · = no result given; ! = a repeat was not active; [ ] = dose if it differs, or a comment. Rows were chosen to be rich in hits. Some 12% of all compounds tested hit in one or more screens of this group. The call rests on the fitted dose curve; in most records, active means well fitted curve in the direction sought with a large enough effect; inconclusive means small, poorly fitted or top-dose-only effect, or another doubt; inactive means no such curve, though single readings can be large; an effect the other way counts as inactive or inconclusive. Potency means the concentration at half of the fitted maximal effect.
SMILES,L3MBTL1 inh,BAZ2B block,Sfp inh,HP1b chromo inh,JMJD2A Tudor inh,G9a inh
O=C(CC1C(=O)NCCN1Cc1ccccc1C(F)(F)F)NCCN1CCCCC1=O (configuration not stated),·,-9%,4%,60%,18%,40µM*
Clc1ccc(CSc2nccn2Cc2ccccc2)cc1,-6%,?,9%,-4%,3.2µM*,-11%[0.501 µM]
O=C(NNc1nc2cc3c(cc2s1)OCO3)c1cccc(F)c1,-14%,-5%,28µM*,32%,-15%,8.9µM*
CCN(CC)CCN(Cc1cc2cc(C)ccc2[nH]c1=O)C(=S)NCc1ccco1,-9%,-36%,56µM*,-15%,?,-33%[59 µM]
O=C1c2cccc3cccc(c23)C(=O)N1CC1CCN(CC(O)COCc2ccc3c(c2)OCO3)CC1 (configuration not stated),4µM*,-14%,3%,-27%,?,-13%[59 µM]
CCc1nc2ccc(C(=O)NCc3ccco3)cc2nc1CC,·,-38%,35µM*,25%,-13%,-22%[12.7 µM]
CC1(C)N([O-])C2=C(c3ccccc3C2=O)[N+](=O)C1(C)C,·,13%,5%,-2%,-8%,79µM*
O=C1CCC=C1C(O)c1ccccc1 (configuration not stated),·,·,-8%,·,·,·
COCCNCCCOc1ccc(Cl)cc1Br,7%,50µM*,-7%,?,7.9µM*,11µM*
O=S1(=O)c2ccccc2N(Cc2cccc(Cl)c2)c2ccccc21,·,-36%,·,25%,-16%,-18%[59 µM]
CC(=O)N/C(N)=N/c1nc(=O)c2ccccc2s1,2%,-1%,4%,-3%,-20%,·
Cc1ccc(S(=O)(=O)NCC(=O)N(c2ccccc2)C(C(=O)NCc2ccccc2)c2ccco2)cc1 (configuration not stated),-14%,0%,79µM*,-2%,-30%,-5%[59 µM]
c1ccc2c(c1)OCCOCCOCCOCCO2,·,·,8%,·,·,·
CC(C)(C)N=C1NN=C(c2cc3ccccc3o2)CS1,-10%,?,-20%,-26%,-34%,40µM*
Cc1cc(Cc2cc(C)c(N)cc2C)c(C)cc1N,-14%,35µM*,-4%,-1%,-28%,·
Fc1ccccc1/C=C1\CCCC2=C1Nc1nnnn1C2c1ccccc1F (configuration not stated),1%,-4%,-25%,23%,-25%,50µM*
COC(=O)c1ccc2[nH]c([C@H](C)O)c([C@H](C)O)c2c1,-2%,-35%,9%,34%,-18%,45µM*
CC(C)NC(=O)CCCOc1ccc(Cl)cc1Cl,·,-4%,-1%,31%,-5%,14%
Cc1cc2oc(=O)sc2cc1NS(=O)(=O)c1cccc2cccnc12,·,-13%,9%,20%,-36%,-11%
O=C(Nc1c(C(=O)N2CCN(c3ccc(F)cc3)CC2)oc2ccccc12)c1c(F)cccc1F,·,-16%[57.1 µM],·,-12%,-33%,?
CN(c1ccccc1C(=O)N1CCN(c2ccccc2F)CC1)S(=O)(=O)c1ccccc1,·,-16%,3%,0%,-24%,-9%
COc1ccc(Cn2c(CO)cnc2SCC(=O)Nc2ccc3c(c2)OCCO3)cc1,·,?,·,14%[57 µM],-31%,-6%[59 µM]
CCCCCCCCCCCCCCCC(=O)NCC(COP(=O)([O-])OCC[N+](C)(C)C)OCC (configuration not stated),·,·,·,·,·,16%[12.7 µM]
O=C(COC(=O)C12CC3CC(CC(C3)C1)C2)Nc1ccc2[nH]c(=O)[nH]c2c1,·,-27%,2%,32%,-10%,8%
O=S(=O)(c1ccccc1)N1CCC2(CCCN(c3ccncc3)C2)CC1,·,·,14%,·,·,10%[12.7 µM]
SMILES,L3MBTL1 inh,BAZ2B block,Sfp inh,HP1b chromo inh,JMJD2A Tudor inh,G9a inh
CC(C)OCCCNC(=O)c1ccc2c(c1)N(Cc1c(F)cccc1Cl)C(=O)c1ccccc1S2,·,·,·,29%,-9%,-5%[59 µM]
CC[C@H](C)[C@H](NC(=O)[C@@H](NC(=O)CNC(=O)[C@@H](N)CC(C)C)[C@@H](C)O)C(=O)N1CCC[C@H]1C(=O)NCC(=O)O,·,·,1%,·,·,·
CC(C)COCC(CN(Cc1ccccc1)c1ccccc1)N1CCCC1 (configuration not stated),·,?,-19%,35%,-3%,10µM*!
c1ccc(C2=Nn3c(nnc3-c3ccco3)SC2)cc1,-1%[11.4 µM],-27%,50µM*,-15%,-24%,32µM*
COc1ccc(OCC(O)CN2CCCCCC2)cc1 (configuration not stated),-1%,50µM*,-13%,?,4µM*,8.9µM*
COc1ccc(C(=O)CN2CCN(S(=O)(=O)c3cccc([N+](=O)[O-])c3)CC2)cc1OC,-7%,4%,35µM*,32%,-10%,8.9µM*
O=C(CSc1nnc(Cn2c(=O)sc3ccccc32)n1-c1ccccc1)Nc1nccs1,4%,-9%,79µM*,50%,-16%,35µM*
COC(=O)/C(=C\C(=O)c1ccc([N+](=O)[O-])cc1)Nc1ccc(OC)cc1,?,5.6µM*,-8%,11µM*,18µM*,·
CCN1CCN(C(=O)/C(=C/c2ccco2)NC(=O)c2ccccc2)CC1,·,1%,8%,21%,11%,?
CC(CCc1ccccc1)NC(=O)CN1CCOc2ccccc21 (configuration not stated),·,·,·,40%,-33%,·
CC(C)c1cnc2c(c1SCC(=O)Nc1ccc(C(N)=O)cc1)c(=O)n(C)c(=O)n2C,·,14%,·,32%[57 µM],-4%,5%[59 µM]
CCOC(=O)c1oc2ccc(OC)cc2c1NC(=O)CN1CCN(C)CC1,·,-2%,-2%,20%,-1%,-28%
COc1ccc2[nH]c(C)c(CCNC(=S)Nc3ccc(C)cc3)c2c1,·,·,-2%,-23%,50µM*,?
CC1=C([N+](=O)[O-])C(c2ccc(Cl)cc2)NC(=O)N1C (configuration not stated),4%,3%,9%,-13%,20µM*,·
CC(NC(=O)c1ccc(N(C)C)cc1)c1ccc(F)cc1 (configuration not stated),0%,-16%,10%,22%,-25%,14%
O=C(NC(=S)NC1CCCc2ccccc21)c1ccco1 (configuration not stated),-7%,-31%,-16%,34%,-6%,-35%
COCCNC(=O)c1ccc2c(=O)n(Cc3ccco3)c(SCC(=O)Nc3ccc(OC)cc3OC)nc2c1,·,4%,-2%,13%,56µM*,25%
COc1ccc(C2NN=C(c3ccc(C)cc3)S2)cc1OC (configuration not stated),·,-5%,?,23%,-4%,13µM*
C#CCOCCOCCOCCNc1nc(N2CCN(C(=O)[C@H](Cc3ccc(O)cc3)n3cc([C@@H](N)CC(C)C)nn3)CC2)nc(N2CCN(C(=O)[C@H](Cc3cc4ccccc4[nH]3)n3cc([C@@H](N)CC(C)C)nn3)CC2)n1,-14%,25µM*,-19%,-10%,10µM*,5%[12.7 µM]
COc1ccc2c(c1)N(C)/C(=C/c1cccc[n+]1C)S2,·,?,-11%,34%,?,35µM*

# From PubChem BioAssay
